# Measurements as given in the supplement of paper PMC3334620.
# In all, about 33,000 sequences were measured (“E-score (-0.5 to 0.5)”: median about -0.036, highest 2% from about 0.37 on). This is one part of a sample in which the highest values are shown more often than they occur.
# Biological target: T1, Yer064c (UniProt P40041)
# T1 sequence: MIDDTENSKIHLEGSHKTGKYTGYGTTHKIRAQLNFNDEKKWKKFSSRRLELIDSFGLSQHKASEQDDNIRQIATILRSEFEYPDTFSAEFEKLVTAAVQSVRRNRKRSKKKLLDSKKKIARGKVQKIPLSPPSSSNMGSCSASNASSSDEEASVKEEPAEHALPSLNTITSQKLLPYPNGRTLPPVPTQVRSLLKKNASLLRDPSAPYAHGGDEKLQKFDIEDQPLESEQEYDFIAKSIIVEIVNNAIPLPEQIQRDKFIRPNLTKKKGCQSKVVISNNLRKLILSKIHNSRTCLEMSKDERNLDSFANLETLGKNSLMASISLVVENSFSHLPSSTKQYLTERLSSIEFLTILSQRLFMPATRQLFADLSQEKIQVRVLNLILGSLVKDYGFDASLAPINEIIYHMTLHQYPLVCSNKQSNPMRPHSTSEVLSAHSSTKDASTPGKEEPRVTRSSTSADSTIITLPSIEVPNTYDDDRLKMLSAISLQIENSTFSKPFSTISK
# Test: PBM E-score (8-mer binding enrichment) (E-score (-0.5 to 0.5)); higher = stronger / more preferred TF binding
# Details: protein concentration: 200 nM; construct: GST-full length
# How it was run: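 The E-score, a modified Wilcoxon-Mann-Whitney statistic, was computed by the Universal PBM Analysis Suite for every ungapped eight-base word pooled with its reverse complement. Scans behind it were normalised with masliner after bound GST-tagged yeast transcription factors were detected with fluorescent anti-GST. The proteins, at about 100-200 nM, had been applied to universal all-10-mer Agilent arrays made double-stranded by primer extension.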
row,Sequence,PBM E-score
1,GAACAAGC,-0.357
2,CTGGCTAA,0.23
3,AAGGTACG,-0.094
4,GTGAGAAA,-0.0285
5,GTCAGTTA,0.0503
6,ACGCGACG,-0.164
7,AGTGAAAT,0.143
8,CCTTCGCA,-0.293
9,ACTCTCAC,0.173
10,AGTGACCC,-0.0592
11,AGTCAGGA,0.417
12,CTGAGTGC,-0.0835
13,AAGGCTGT,-0.161
14,GTTACTAA,0.184
15,GGATTACA,0.0898
16,GTGATTTA,0.35
17,AGTCAATC,0.426
18,CCATATGA,0.0961
19,GAGCCATC,0.342
20,CGTCTTCC,-0.0994
21,AGTGAGTG,0.0771
22,CGTGACTA,0.486
23,GAGTCTTA,0.453
24,GTATCATA,0.0771
25,ATCACAGG,0.166

row,Sequence,PBM E-score
1,AGCCCAAA,0.141
2,CCTGACTC,0.481
3,AGATTGAT,0.0609
4,AAAGACTT,0.294
5,AGTCACAA,0.46
6,CAACAGGG,-0.202
7,ATGTCACG,-0.123
8,CACTAGTA,-0.0969
9,GACTCGAC,0.391
10,TTAATCAA,0.371
11,GCGTAGAC,-0.0194
12,CAGAGGGA,-0.199
13,AATCACAC,0.39
14,GGTCAGCA,-0.0951
15,ACACGACA,0.106
16,CGGGAGAA,-0.141
17,CGACTCCC,0.404
18,ATCGAGTG,0.139
19,GCTTTCAA,0.0808
20,AACTATAC,0.172
21,GATGTGGA,0.0614
22,TGGGCCCA,-0.123
23,AGAAGACT,0.368
24,CAGTCTCC,0.211
25,CCAATCAC,0.182

row,Sequence,PBM E-score
1,CAAGAGTC,0.434
2,GGATTAAA,0.205
3,ACTCAATC,0.404
4,CGTCAATA,-0.192
5,ACCATACT,0.0817
6,AGAGAGTG,-0.104
7,ATGAGTAC,0.415
8,CTTTCCCC,-0.153
9,CGACTCTA,0.343
10,CACTCCTC,-0.206
11,AGGGTACT,-0.144
12,ATAGGGGC,-0.262
13,CCATCCGA,0.161
14,AACGTCCG,-0.343
15,ATAATCAG,0.33
16,CGTCACAC,-0.155
17,ACAACATC,-0.143
18,ACCCTGCC,-0.154
19,TGCCAGCA,-0.0413
20,ACTCGAAC,0.136
21,GAGTCAGA,0.472
22,GAACCGTC,-0.209
23,CCGGGGGC,-0.128
24,AGTCATGA,0.485
25,CTTGCCGC,-0.264
